PubChem BioAssay (Tox21)
A number with no mark means an inactive call. Results filed as inconclusive are left out. A call without a number means that no potency is given here. Calls of active or inactive are those of the source. Unless noted, the call rests on the fitted dose curve; in most records, active means well fitted curve in the direction sought with a large enough effect in the repeat runs; inconclusive means weak or mixed curves; inactive means no such curve, though single readings can be large; an effect the other way counts as inactive or inconclusive.

Tests used:
[1] = A CellTox Green Cytotoxicity Assay to monitor cytotoxicity in HepG2 cells - 0 hour (AID 1224882); further: nearly all actives have a fitted effect of over 35% in size; further: potency means the concentration at half of the fitted maximal effect
Method in brief: (§1)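 HepG2, 600 cells/well premixed w/ CellTox Green; 5 h settle, 37 C/5% CO2; pintool cpd add (DMSO); 37 C, 40 h; fluorescence read at 0, 8, 16, 24, 32, 40 h.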

[2] = A CellTox Green Cytotoxicity Assay to monitor cytotoxicity in HepG2 cells - 32 hour (AID 1224883); further: nearly all actives have a fitted effect of over 50% in size; further: potency means the concentration at half of the fitted maximal effect
Method in brief: as §1

[3] = A CellTox Green Cytotoxicity Assay to monitor cytotoxicity in HEK293 cells - 8 hour (AID 1224884); further: nearly all actives have a fitted effect of over 35% in size
Method in brief: (§2)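 Read-out: fluorescence of a cell-impermeant cyanine dye staining DNA of dead cells, proportional to cytotoxicity. HEK293, 600 cells/well with reagent, compound (23 nL DMSO) added after 5 h; reads at 0, 8, 16, 24, 32, 40 h.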

[4] = qHTS RealTime-Glo MT Cell Viability Assay in HEK293 cells - 24 hour (AID 1224886); further: top concentration of the series differs between compounds; nearly all actives have a fitted effect of over 50% in size
Method in brief: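 Viability tracked continuously by luminescence as live cells reduce a prosubstrate for NanoLuc; HEK293 cells preincubated 5 h, compound-treated at 37 C, and read at 0, 8, 16, 24, 32 and 40 h.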

[5] = qHTS RealTime-Glo MT Cell Viability Assay in HEK293 cells - 8 hour (AID 1224887); further: top concentration of the series differs between compounds; nearly all actives have a fitted effect of over 50% in size
Method in brief: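 Luminescence readout at each listed time point; HEK293, 600 cells/well, RealTime-Glo MT reagent added with cells; compounds pinned (23 nL in DMSO) after 5 h at 37 C; continuous culture at 37 C.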

[6] = A CellTox Green Cytotoxicity Assay to monitor cytotoxicity in HEK293 cells - 16 hour (AID 1224888); further: nearly all actives have a fitted effect of over 35% in size
Method in brief: as §2

[7] = qHTS RealTime-Glo MT Cell Viability Assay in HepG2 cells - 0 hour (AID 1224889); further: nearly all actives have a fitted effect of over 50% in size
Method in brief: (§3)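 Viability was tracked continuously by NanoLuc luminescence from prosubstrate reduced by living HepG2 cells, at successive time points over 40 h of compound exposure. Cells with reagent were preincubated 5 h at 37 °C before compound addition.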

[8] = A CellTox Green Cytotoxicity Assay to monitor cytotoxicity in HepG2 cells - 8 hour (AID 1224890); further: nearly all actives have a fitted effect of over 45% in size
Method in brief: as §1

[9] = qHTS assay to identify small molecule antagonists of the estrogen receptor alpha (ER-alpha) signaling pathway using the BG1 cell line in the presence of 0.1 nM 17-beta-estradiol - cell viability counter screen (AID 1259241); further: nearly all actives have a fitted effect of over 40% in size
Method in brief: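 Following 5 days in phenol red-free medium with charcoal-stripped serum, VM7Luc4E2 cells received test compounds alongside 0.1 nM 17beta-estradiol (final) at 37C for 22 hr. Live cells were then quantified via protease-substrate fluorescence.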

[10] = qHTS assay to identify small molecule antagonists of the androgen receptor (AR) signaling pathway using the MDA cell line in the presence of 0.5 nM R1881 - cell viability counter screen (AID 1259242); further: nearly all actives have a fitted effect of over 45% in size
Method in brief: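 Live-cell protease fluorescence, CellTiter-Fluor, 30 min at 37C. Cells: MDA-kb2, 3,000/well, preincubated 5 hr. Compounds plus 0.5 nM R1881 final, 16 hr, 37C, 0% CO2.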

[11] = target: Estrogen receptor (Homo sapiens) (UniProt P03372); assay: qHTS assay to identify small molecule antagonists of the estrogen receptor alpha (ER-alpha) signaling pathway using the BG1 cell line in the presence of 0.1 nM 17-beta-estradiol (AID 1259244); further: nearly all actives have a fitted effect of over 50% in size
Method in brief: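 Luminescence after ONE-Glo (30 min, room temperature) measured ERE-luciferase activity in VM7Luc4E2 cells treated 22 h with compound and 0.1 nM final 17beta-estradiol as stimulator.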

[12] = qHTS assay to identify small molecule phospholipidosis (PLD) inducers (AID 1259344; active means well fitted curve in the direction sought with a large enough effect; an effect the other way counts as inactive or inconclusive)
Method in brief: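 Accumulated phospholipid, stained red by LipidTOX during 24 h compound treatment of HepG2 cells at 37 C, is quantified from images as pit number and intensity, normalised per cell using Hoechst-stained nuclei.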

[13] = qHTS assay to identify small molecule HDAC inhibitors (AID 1259364);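 further: wild-type HCT-116 cells with endogenous class I/II HDAC activity; top concentration of the series differs between compounds; nearly all actives have a fitted effect of over 45% in size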
Method in brief: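 HCT-116 (wild type), 1,500 cells/well, overnight; compound 2 hr 37C 5% CO2; HDAC-Glo I/II reagent 30 min RT; luminescence readout.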

[14] = qHTS assay to identify small molecule HDAC inhibitors - cell viability counter screen (AID 1259365)
Method in brief: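 HCT-116 wild-type, overnight attachment; 2hr drug exposure, 37C; CellTiter-Glo luminescent ATP readout after 30min RT.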

[15] = qHTS assay to identify small molecule antagonists of the sonic hedgehog signaling (Shh) pathway - cell viability counter screen (AID 1259367); further: nearly all actives have a fitted effect of over 55% in size
Method in brief: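 CellTiter-Fluor signal in conditioned medium-stimulated 3T3 Gli1-Luc cells, 23 hr compound exposure, 37C.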

[16] = qHTS assay to identify small molecule agonists of the sonic hedgehog signaling (Shh) pathway (AID 1259368; calls by dose curve;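 further: NIH/3T3-derived 3T3Gli1-Luc cells carrying a stable Gli1-driven firefly luciferase reporter; series mostly up to about 92 µM; nearly all actives have a fitted effect of over 15% in size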)
Method in brief: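 Read-out: firefly luciferase luminescence from a Gli1 response element reporter stably integrated in NIH/3T3-derived 3T3Gli1-Luc cells, measured 30 min at room temperature after reagent addition. Compound exposure lasted 24 hr at 37 C, 5% CO2.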

[17] = qHTS RealTime-Glo MT Cell Viability Assay in HepG2 cells - 16 hour (AID 1224885); further: nearly all actives have a fitted effect of over 50% in size
Method in brief: as §3

[18] = qHTS assay to identify small molecule agonists of the sonic hedgehog signaling (Shh) pathway - cell viability counter screen (AID 1259366); further: nearly all actives have a fitted effect of over 50% in size; further: potency means the concentration at half of the fitted maximal effect
Method in brief: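 Compounds in DMSO were pin-transferred onto 3T3 Gli1-Luc cells that had settled 4hr; plates then stood 24hr at 37C and 5% CO2. One hour before the end, CellTiter-Fluor was added and fluorescence recorded.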

[19] = qHTS assay to identify small molecule antagonists of the sonic hedgehog signaling (Shh) pathway (AID 1259369; calls by dose curve; further: nearly all actives have a fitted effect of over 45% in size)
Method in brief: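 Luminescence readout: firefly Luc under Gli1 response element in 3T3Gli1-Luc cells (NIH/3T3 clone). Antagonist mode, stimulation by conditioned medium; compound exposure 24hr at 37 C, 5% CO2.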

[20] = target: Androgen receptor (Homo sapiens) (UniProt P10275); assay: qHTS assay to identify small molecule antagonists of the androgen receptor (AR) signaling pathway using the MDA cell line in the presence of 0.5 nM R1881 (AID 1259243); further: nearly all actives have a fitted effect of over 50% in size; further: potency means the concentration at half of the fitted maximal effect
Method in brief: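 MDA-kb2, MMTV-luc (AR/GR elements); 3,000 cells/well; cpd + 0.5 nM R1881 final; 16 hr 37C, 0% CO2; ONE-Glo 30 min RT; luminescence.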

Androgen receptor (Homo sapiens), sequence (P10275 whole entry, looked up): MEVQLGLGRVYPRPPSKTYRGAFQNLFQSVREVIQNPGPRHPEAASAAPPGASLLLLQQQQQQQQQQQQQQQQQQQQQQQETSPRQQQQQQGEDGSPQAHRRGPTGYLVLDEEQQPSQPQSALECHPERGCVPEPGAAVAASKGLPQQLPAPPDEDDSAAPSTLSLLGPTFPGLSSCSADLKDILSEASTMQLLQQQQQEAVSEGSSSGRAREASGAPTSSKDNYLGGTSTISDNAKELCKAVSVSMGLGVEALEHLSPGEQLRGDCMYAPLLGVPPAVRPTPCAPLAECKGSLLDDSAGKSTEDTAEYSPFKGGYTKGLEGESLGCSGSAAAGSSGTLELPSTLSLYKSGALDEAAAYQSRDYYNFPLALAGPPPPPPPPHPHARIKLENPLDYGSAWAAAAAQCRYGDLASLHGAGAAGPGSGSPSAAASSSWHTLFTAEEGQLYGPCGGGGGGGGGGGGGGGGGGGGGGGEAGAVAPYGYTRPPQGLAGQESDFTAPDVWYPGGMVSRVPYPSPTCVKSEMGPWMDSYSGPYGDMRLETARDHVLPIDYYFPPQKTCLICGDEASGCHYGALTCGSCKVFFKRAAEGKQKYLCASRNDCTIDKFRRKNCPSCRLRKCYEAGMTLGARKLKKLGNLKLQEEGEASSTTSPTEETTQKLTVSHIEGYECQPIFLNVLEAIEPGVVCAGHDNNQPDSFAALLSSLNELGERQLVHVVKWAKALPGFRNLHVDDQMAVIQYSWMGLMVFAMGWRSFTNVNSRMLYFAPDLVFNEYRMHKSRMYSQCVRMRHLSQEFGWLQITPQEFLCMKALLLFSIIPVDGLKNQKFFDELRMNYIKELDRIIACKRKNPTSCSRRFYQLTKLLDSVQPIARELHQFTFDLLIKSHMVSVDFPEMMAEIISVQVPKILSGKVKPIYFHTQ
Estrogen receptor (Homo sapiens), sequence (P03372 whole entry, looked up): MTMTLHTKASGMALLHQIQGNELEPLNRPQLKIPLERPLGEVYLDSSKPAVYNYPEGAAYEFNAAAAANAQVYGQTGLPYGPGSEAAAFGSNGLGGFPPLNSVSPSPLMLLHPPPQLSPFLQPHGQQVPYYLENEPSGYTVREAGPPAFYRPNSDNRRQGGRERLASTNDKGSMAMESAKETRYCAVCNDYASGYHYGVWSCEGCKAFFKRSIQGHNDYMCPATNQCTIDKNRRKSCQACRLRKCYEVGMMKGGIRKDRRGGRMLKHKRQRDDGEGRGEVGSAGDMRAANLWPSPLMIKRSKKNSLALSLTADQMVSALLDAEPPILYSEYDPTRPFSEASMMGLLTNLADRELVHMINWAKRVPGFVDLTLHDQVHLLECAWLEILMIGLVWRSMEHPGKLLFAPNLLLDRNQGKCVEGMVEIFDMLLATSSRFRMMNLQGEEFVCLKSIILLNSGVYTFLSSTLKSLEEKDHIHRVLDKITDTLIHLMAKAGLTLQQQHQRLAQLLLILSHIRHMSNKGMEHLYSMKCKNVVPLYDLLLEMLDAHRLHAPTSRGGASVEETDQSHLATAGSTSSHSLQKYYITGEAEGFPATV

Structure (SMILES)	Potency [1]	Potency [2]	outcome [3]	Potency [4]	Potency [5]	outcome [6]	Potency [7]	outcome [8]	outcome [9]	outcome [10]	outcome [11]	outcome [12]	Potency [13]	outcome [14]	Potency [15]	outcome [16]	outcome [17]	Potency [18]	Potency [19]	Potency [20]
CCOC(=O)c1cnc2c(cnn2CC)c1NN=C(C)C	inactive	inactive	inactive	inactive	inactive	inactive	inactive	inactive	inactive	inactive	inactive	inactive	inactive	inactive	inactive	inactive	–	–	–	–
Cc1ccc(C(=O)Nc2ccc(S(=O)(=O)O)c3cc(S(=O)(=O)O)cc(S(=O)(=O)O)c23)cc1NC(=O)c1cccc(NC(=O)Nc2cccc(C(=O)Nc3cc(C(=O)Nc4ccc(S(=O)(=O)O)c5cc(S(=O)(=O)O)cc(S(=O)(=O)O)c45)ccc3C)c2)c1	23.9 µM (active)	inactive	inactive	inactive	inactive	inactive	–	inactive	inactive	inactive	inactive	inactive	inactive	inactive	inactive	inactive	inactive	inactive	inactive	–
CC(=O)c1cnccn1	inactive	inactive	inactive	inactive	inactive	–	inactive	–	inactive	inactive	–	–	inactive	inactive	inactive	inactive	inactive	inactive	inactive	–
Nc1ccn([C@@H]2O[C@H](CO)[C@@H](O)C2(F)F)c(=O)n1	inactive	inactive	inactive	–	–	inactive	inactive	inactive	inactive	inactive	inactive	inactive	inactive	inactive	inactive	inactive	inactive	inactive	inactive	–
COc1cc2c(cc1OC)-c1cc3ccc(OC)c(OC)c3c[n+]1CC2	inactive	inactive	inactive	–	inactive	inactive	inactive	inactive	inactive	–	–	–	inactive	inactive	inactive	inactive	inactive	inactive	inactive	–
CCOC(=O)C1=NOC(c2ccccc2)(c2ccccc2)C1	inactive	inactive	inactive	inactive	inactive	inactive	inactive	inactive	inactive	inactive	inactive	–	inactive	inactive	inactive	inactive	–	inactive	–	–
CC[N+](C)(CC)CCOC(=O)C1c2ccccc2Oc2ccccc21	inactive	inactive	inactive	inactive	inactive	inactive	–	inactive	inactive	inactive	–	inactive	inactive	inactive	inactive	inactive	inactive	inactive	inactive	–
Cc1nc2ccc(CN(C)c3ccc(C(=O)N[C@@H](CCC(=O)O)C(=O)O)s3)cc2c(=O)[nH]1	inactive	inactive	inactive	inactive	inactive	–	inactive	inactive	inactive	inactive	–	inactive	inactive	inactive	inactive	inactive	inactive	inactive	–	inactive
CCCc1ncc(C[n+]2ccccc2C)c(N)n1	inactive	inactive	inactive	inactive	inactive	inactive	–	inactive	inactive	inactive	–	inactive	inactive	inactive	inactive	inactive	inactive	inactive	inactive	–
C[C@H]1[C@H](NC(=O)/C(=N/OC(C)(C)C(=O)O)c2csc(N)n2)C(=O)N1S(=O)(=O)O (stereo in doubt)	inactive	inactive	inactive	inactive	inactive	inactive	–	inactive	inactive	inactive	–	inactive	–	inactive	inactive	inactive	inactive	inactive	inactive	–
O=S(=O)(O)c1cccc2c(S(=O)(=O)O)cccc12	inactive	inactive	inactive	–	inactive	–	inactive	inactive	inactive	inactive	–	–	inactive	inactive	inactive	inactive	inactive	inactive	inactive	–
COC(=O)Nc1ccc(Cl)c(Cl)c1	inactive	inactive	inactive	–	–	inactive	inactive	inactive	inactive	inactive	–	–	inactive	inactive	inactive	inactive	inactive	inactive	–	6.82 µM (active)
CC(=O)O[C@@]12CO[C@@H]1C[C@H](O)[C@@]1(C)C(=O)[C@H](O)C3=C(C)[C@@H](OC(=O)[C@H](O)[C@@H](NC(=O)OC(C)(C)C)c4ccccc4)C[C@@](O)([C@@H](OC(=O)c4ccccc4)[C@H]21)C3(C)C	inactive	0.0067 µM (active)	inactive	–	inactive	inactive	inactive	inactive	inactive	inactive	inactive	inactive	–	inactive	–	inactive	inactive	6.68 µM (active)	–	inactive
C=COC(=O)C(C)(CC)CCC(C)C (stereo not given)	inactive	inactive	inactive	inactive	inactive	inactive	–	inactive	inactive	inactive	inactive	–	inactive	inactive	inactive	inactive	inactive	inactive	inactive	–
CC(C)(C)C(=O)c1ccccc1	inactive	inactive	inactive	inactive	inactive	inactive	–	inactive	inactive	inactive	–	–	inactive	inactive	inactive	inactive	inactive	inactive	inactive	–
COc1ccc2cc1Oc1cc3c(cc1OC)CC[N+](C)(C)[C@H]3Cc1ccc(cc1)Oc1c(OC)c(OC)cc3c1[C@@H](C2)[N+](C)(C)CC3	inactive	inactive	inactive	inactive	inactive	inactive	–	inactive	inactive	inactive	inactive	inactive	–	inactive	inactive	inactive	inactive	inactive	inactive	–
